High-throughput results deposited in PubChem BioAssay by National Center for Advancing Translational Sciences (NCATS).
NPSR antag – neuropeptide S receptor (human) antagonism, cAMP. Q6W5P4. CHO-NPSR cells, cAMP TR-FRET, antagonist mode. Potency, µM (doses to about 38.3 µM), without a hit: at the top dose activity change, negative = inhibition, most hits filed as inhibitors. 220,000 tested, 1% active. AID 1461; note: % is set by controls: 0 for no effect and ±100 for the full control effect; nearly all actives have a fitted effect of over 50% in size
Target sequence (Q6W5P4 whole entry, looked up): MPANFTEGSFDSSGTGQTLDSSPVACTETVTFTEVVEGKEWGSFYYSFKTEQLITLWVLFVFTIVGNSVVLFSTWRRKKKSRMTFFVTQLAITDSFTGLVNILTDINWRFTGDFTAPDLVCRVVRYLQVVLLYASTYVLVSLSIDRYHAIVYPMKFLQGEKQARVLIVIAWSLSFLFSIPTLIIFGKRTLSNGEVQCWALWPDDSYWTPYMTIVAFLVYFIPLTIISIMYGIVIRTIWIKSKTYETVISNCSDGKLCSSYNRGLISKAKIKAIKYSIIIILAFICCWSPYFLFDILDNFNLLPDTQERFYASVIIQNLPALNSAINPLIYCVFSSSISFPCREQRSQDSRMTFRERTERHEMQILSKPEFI
IMPase Li cell – cell-permeable IMPase inhibitors with lithium potentiation; CHO-M1 cells, IP1 TR-FRET (IP-One), carbachol + lithium; Potency, µM (top dose mostly 59.4 µM), inactives show at the highest dose activity, negative = IMPase inhibition, most hits filed as inhibitors; 210,000 tested, 0.35% active;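 note: IP1 builds up when IMPase is blocked and the TR-FRET signal falls; plate controls were basal vehicle for no effect and high inhibitor control for full effect; nearly all actives have a fitted effect of over 50% in size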
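Test compounds were applied to CHO-M1 cells previously cultured for 16–30 h at 2000 per well. A small lithium amount accompanied them; after 30 min at 37C, IP1 was quantified by TR-FRET.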
Epigenetic reg – epigenetic control regulation, reporter derepression; murine LDR cells, GFP reporter derepression, 30 h; Potency, µM (highest dose often 53.9 µM), without a hit: at the top dose GFP activation, most hits filed as activators; 280,000 tested, 0.2% active; note: % of control where 0% means no effect; nearly all actives have a fitted effect of over 60% in size
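Murine LDR cells carrying a silenced, genomically integrated CMV-driven GFP reporter were exposed to compound for 30 hours at 37 C. After PBS washes, GFP-positive cells (20–120 um objects) were counted by laser-scanning microplate cytometry.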
GCN5L2 inh – inhibitors of human GCN5L2 histone acetyltransferase; Potency, µM (doses to about 58.9 µM), for the others: at the highest dose activity change, negative = inhibition, hits mostly inhibitors; GCN5L2 HAT assay, ThioGlo1 CoA-SH fluorescence; 390,000 tested, 0.21% active; Q92830; note: % is set by controls: 0 for no effect and ±100 for the full control effect
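GCN5L2 (20nM final) in 50mM HEPES, 0.1mM EDTA pH 7.5, 0.01% Tween-20 was preincubated 15 min at room temperature with compound, then given ThioGlo1 (50uM), H3(1-25) peptide (75uM) and acetyl-CoA (70uM); CoA-thiol fluorescence (Ex340/Em540) was read at 0 and 20 min.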
KDM4E inh – blocks human JMJD2E demethylase activity; B2RXH2; JMJD2E catalytic domain, FDH-coupled NADH fluorescence (FDH is formaldehyde dehydrogenase); Potency, µM (series often up to 57.1 µM), without a hit: top-dose activity change, negative = inhibition, hits mostly inhibitors; 230,000 tested, 1.6% active; AID 2147; active = well fitted inhibition curve with a large enough effect, not every such curve was filed as active; inconclusive = small, poorly fitted or top-dose-only effect, or another doubt; inactive = no such curve, though single readings can be large or run the other way;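 note: 0% = wells with enzyme and -100% = buffer wells without enzyme; nearly all actives have a fitted effect of over 50% in size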
Sfp PPTase inh – blocks B. subtilis Sfp PPTase activity; Biochemical Sfp PPTase activity, qHTS; Q9F4F7; 310,000 tested, 3.5% active; Potency, µM, for the others: largest response in the series, negative = inhibition, most hits filed as inhibitors;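 note: the enzyme is Sfp with the accession as filed and its product quenches rhodamine fluorescence; 0% = enzyme reaction without inhibitor and -100% = no enzyme wells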
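Fluorescence-quenching assay: 15 nM Sfp-PPTase preincubated 15 min at room temperature with compound, then 5 uM rhodamine-CoA and 12.5 uM BHQ-2-labelled YbbR peptide added. Fluorescence (ex 525/em 598 nm) read at start and after 30 min; difference gives rate.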
* hit, by the source's call; [ ] = another dose, or the depositor's remark. Rows were chosen to be rich in hits. Some 3.6% of all compounds tested hit in one or more screens of this group. Unless noted, calls come from the whole dose curve; as a rule, active = well fitted curve in the direction sought with a large enough effect; inconclusive = small, poorly fitted or top-dose-only effect, or another doubt; inactive = no such curve, though single readings can be large; an effect the other way counts as inactive or inconclusive. Potency is the fitted concentration of half-maximal effect.

`CN1CCc2nc3sc(C#N)c(N)c3c(-c3cccs3)c2C1` gave NPSR antag 12.6µM*, IMPase Li cell 36.0%[38.3 µM], Epigenetic reg 0.0%, GCN5L2 inh -2.0%, KDM4E inh -14.5% and Sfp PPTase inh 50.1µM*.
`Cc1ccccc1-n1c(O)c(/C=N/NC(=O)c2ccncc2)c(=O)[nH]c1=O` gave NPSR antag 3.4%, Epigenetic reg 0.1%, GCN5L2 inh -6.0%, KDM4E inh inconclusive and Sfp PPTase inh 16.7%.
For Cc1ccccc1N1C(=O)/C(=C/c2ccco2)C(=O)NC1=S the results were GCN5L2 inh 2.24µM* and Sfp PPTase inh 20µM*.
For CC(C)C[C@H](NC(=O)[C@H](Cc1ccccc1)NC(=O)CNC(=O)[C@@H](COC(C)(C)C)NC(=O)[C@@H](N)Cc1ccc(O)cc1)C(=O)N[C@H](C(=O)O)[C@@H](C)OC(C)(C)C the results were GCN5L2 inh -8.1% and Sfp PPTase inh 14.6%.
Cc1ccccc1N1C(=O)NC(=O)/C(=C\c2cc(Br)c(N3CCOCC3)o2)C1=O was read as NPSR antag 12.6µM*, IMPase Li cell 9.1%, Epigenetic reg 5.1%, GCN5L2 inh 27.6%, KDM4E inh -8.1% and Sfp PPTase inh -17.1%.
Screening CCc1ccc(-n2c(O)c(/C=N/NC(=O)c3ccncc3)c(=O)[nH]c2=O)cc1 returned NPSR antag 11.6%, IMPase Li cell -2.4%, Epigenetic reg -1.0%, GCN5L2 inh -6.5%, KDM4E inh 11.2µM* and Sfp PPTase inh 21.6%.
For CC(Cc1cccc(C(F)(F)F)c1)NCCCc1ccccc1 (stereo unspecified) the results were IMPase Li cell -6.9%, Epigenetic reg 6.3%, GCN5L2 inh -3.0% and Sfp PPTase inh -0.9%.
Screening O=c1[nH]c(=O)n(Cc2ccco2)c(O)c1C=NCc1ccco1 returned NPSR antag -8.4%[46.1 µM], IMPase Li cell 2.5%[38.3 µM], Epigenetic reg -1.7%, GCN5L2 inh -5.3%, KDM4E inh -14.9% and Sfp PPTase inh 25.1µM*.
For CC=C(C)C(=O)O[C@H]1C(C)=C2[C@@H]3OC(=O)[C@@](C)(O)[C@@]3(O)[C@@H](OC(=O)CCC)C[C@](C)(OC(C)=O)[C@@H]2[C@@H]1OC(=O)CCCCCCC the results were IMPase Li cell -1.2%, Epigenetic reg inconclusive, GCN5L2 inh -9.1% and Sfp PPTase inh 6.6%.
Screening C[C@@H]1O[C@H](OC2[C@@H](O)[C@H](O)C(O)[C@H](O)[C@H]2O)[C@@H](N)C[C@@H]1N=C(N)C(=O)O (stereo partly specified) returned IMPase Li cell -0.5%.
Screening O=c1[nH]c(=S)n(-c2ccccc2F)c(O)c1C=NCc1ccco1 returned NPSR antag 10.0%, IMPase Li cell -4.1%, Epigenetic reg 2.1%, GCN5L2 inh -3.7%, KDM4E inh -9.0% and Sfp PPTase inh -9.8%.
Screening CCOc1c(P(=S)(N(C)C)N(C)C)c(C)nn1-c1ccccc1 returned NPSR antag -13.6%[46.1 µM], IMPase Li cell 3.4%, Epigenetic reg 0.0%, GCN5L2 inh -18.9%, KDM4E inh -1.8% and Sfp PPTase inh 11.1%.
Screening CCCN(CCC)C(=O)Cc1c(-c2ccc(Cl)cc2)nc2c(Cl)cc(Cl)cn12 returned NPSR antag inconclusive, IMPase Li cell 10µM*, Epigenetic reg -0.1%, GCN5L2 inh -1.0% and KDM4E inh 5.2%.
`CC(C)c1ccc(-n2c(O)c(/C=N/NC(=O)c3ccncc3)c(=O)[nH]c2=O)cc1` gave NPSR antag 14.7%, IMPase Li cell -6.7%, Epigenetic reg 0.0%, GCN5L2 inh 37.9%, KDM4E inh inconclusive and Sfp PPTase inh 5.8%.
CCOc1ccc(N2C(=O)/C(=C\c3cccs3)C(=O)NC2=S)cc1 was read as NPSR antag inconclusive, IMPase Li cell 16.0%, Epigenetic reg 0.7%, GCN5L2 inh -22.6%, KDM4E inh -4.1% and Sfp PPTase inh 12.6µM*.
`CC(C)C[C@H](NC(=O)CNC(=O)[C@H](CCC(N)=O)NC(=O)[C@H](Cc1ccc(O)cc1)NC(=O)[C@@H](NC(=O)[C@H](Cc1ccc(O)cc1)NC(=O)CNC(=O)[C@@H](N)CCCN=C(N)N)C(C)C)C(=O)O` gave GCN5L2 inh 38.3% and Sfp PPTase inh 0.1%.
For CCNc1nc(Cl)nc(NCC)n1 the results were IMPase Li cell 1.5%, Epigenetic reg -1.8%, GCN5L2 inh 28.2µM*, KDM4E inh 0.9% and Sfp PPTase inh -0.8%.
